CYP2C19 act – activators of human cytochrome P450 2C19; activation factor at 5 µM; P33261; recombinant CYP2C19, luciferin-H EGE luminescence; stronger effect = higher value; 0 = fully inhibited enzyme, 1 = untreated enzyme; 96,000 tested, under 10 active;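 active means activation factor of at least 2 at 5 µM in the primary screen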;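 further: 0 = wells with 2.5 mM tranylcypromine and 1 = vehicle-only wells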
CYP2C9 inh – blocks human cytochrome P450 2C9; P11712; AID 777; 96,000 compounds, 20% hits; inhibition, % at 5 µM; CYP2C9 Supersomes, luciferin-H conversion, luminescence;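 active means blocking of liver enzyme CYP2C9 beyond about 50% at 5 µM, limit read from the data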
CYP2C9 activ – activators of human CYP2C9; activation factor at 5 µM; 96,000 compounds, 1.4% hits; P11712; AID 1024; recombinant CYP2C9, luciferin-H conversion, luminescence; stronger effect = higher value; factor 1 = untreated enzyme, 0 = blocked;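 active means activation factor of 2 or more for CYP2C9 at a 5 µM dose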;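 further: 0 = sulfaphenazole-blocked wells and 1 = vehicle-only wells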
CYP2C19 inhib – human CYP2C19 inhibition. P33261. CYP2C19 Supersomes, luciferin-H EGE luminescence, 30 min. inhibition, % at 5 µM. 96,000 compounds, 21% hits. AID 778;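 active means CYP2C19 inhibition above a set limit at 5 µM in the primary screen, cut at about 50% in these data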;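 further: plate controls were negative control wells for no effect and 2.5 mM tranylcypromine positive control for full effect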
CD11b adhes inh – blocks human CD11b/CD18 adhesion to fibrinogen | 93,000 compounds, 0.54% hits | P05107+P11215 | K562 CD11b/CD18 adhesion to fibrinogen, ATPlite luminescence; Mn2+ added to activate the integrin | inhibition, % at 10 µM;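 active means primary inhibition of 50% or more at 10 µM, then 40% or more on retest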
Mac1 fbg enh – enhancers of human CD11b/CD18 binding to fibrinogen; AID 1499; K562 CD11b/CD18 adhesion to fibrinogen, ATPlite luminescence; P05107+P11215; 93,000 compounds, 0.07% hits; activation, % at 10 µM;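 active means 10 µM primary screen giving 50% or more activity, confirmed by 40% or more on retest at that dose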
Active calls of the source: *; / = not tested or not shown. A selection: hits, their analogues and other compounds. The true share with any hit is near 28%.

SMILES	CYP2C19 act	CYP2C9 inh	CYP2C9 activ	CYP2C19 inhib	CD11b adhes inh	Mac1 fbg enh
O=C(Nc1ccc(Cl)cn1)C1CCCN1S(=O)(=O)c1ccccc1 (configuration not stated)	0.8	80*	0.2	22	1	-7
CCCc1[nH]n(-c2nc3ccccc3s2)c(=O)c1C=NCCN1CCOCC1	1.1	10	0.9	-14	-10	3
COc1ccccc1C(=O)Nc1ccc(S(=O)(=O)N2CCCC2)cc1	0.9	16	0.8	9	-10	0
CC(O)CN(Cc1cccc(Cl)c1)CC(C)O (configuration not stated)	1.1	-22	1.2	-7	18	1
O=C(NCC1COc2ccccc2O1)C1CCN(S(=O)(=O)c2cccc3nsnc23)CC1 (configuration not stated)	0.4	-66	1.7	59*	/	/
CCCCNC(=O)c1onc(CSc2cc(C)cc(C)c2)c1C(=O)O	0.8	73*	0.3	25	/	/
COc1cccc(-c2nc(CS(=O)(=O)CC(=O)NCCCN3CCc4ccccc4C3)c(C)o2)c1	0.9	16	0.8	10	10	-5
Cc1ccc(/C=C/c2ccc(=O)n(Cc3ccccc3Cl)n2)cc1	1	39	0.6	0	37	-5
COc1cccc(/C=N/n2c(N)c(S(=O)(=O)c3cccs3)c3nc4ccccc4nc32)c1	1	8	0.9	3	-4	-5
COc1ccc2nc(NC(=O)CSc3nnc(N)s3)sc2c1	/	/	/	/	5	61
Cc1cc(-c2ccco2)n(CC(=O)NCc2ccccc2)n1	0.3	6	0.9	75*	-7	0
S=C(NC1CCCCC1)N(CCc1ccccc1)CCc1ccccc1	/	/	/	/	12	-4
NC(=O)c1c(NC(=O)CSc2nnc(-c3ccccc3)n2CC2CCCO2)sc2c1CCC2 (configuration not stated)	0.2	91*	0.1	80*	-17	-2
O=C(CN(Cc1ccccc1F)S(=O)(=O)c1ccc(Cl)cc1)NCCCO	0.5	14	0.9	54*	2	0
O=C(CN(C1CCCCC1)S(=O)(=O)c1ccc(F)cc1)NCCCO	1	7	0.9	-1	13	0
CCn1c(N2CCN(S(=O)(=O)c3ccccc3C(F)(F)F)CC2)nc2ccccc21	0.3	-15	1.2	69*	7	-2
Cc1ccc(-n2c(SCn3nnc4ccccc4c3=O)nnc2-c2cccnc2)c(C)c1	0.7	8	0.9	26	16	4
CN(C)c1ccc(C(=O)c2ccccc2C(=O)O)c(O)c1	1.1	2	1	-9	5	-5
Cc1ccc(C(=O)Nc2ccon2)cc1S(=O)(=O)N1CCCCCC1	0.1	20	0.8	88*	-2	-3
Cc1ccc(CSc2nnc(C(F)(F)F)n2Cc2ccc(F)cc2)cc1	0.6	69*	0.3	42	/	/
CCN(CC)CC(C)(C)NS(=O)(=O)c1ccc(Cl)cc1	0.6	-2	1	38	-3	-2
CC(C)C1C(C#N)=C(N)Oc2n[nH]c(-c3ccc4ccccc4c3)c21 (configuration not stated)	0.9	23	0.8	6	16	-5
O=C1OCCC1Sc1nnc(-c2ccccc2)o1 (configuration not stated)	0.6	2	1	39	-5	-1
Cc1ccc(S(=O)(=O)C2(C(=O)Nc3cccnc3)CC2)cc1	0.4	32	0.7	56*	-6	-4
O=C(CN(Cc1ccccc1F)S(=O)(=O)c1ccc(Cl)cc1)NCCC1=CCCCC1	0.9	16	0.8	8	-4	4
SMILES	CYP2C19 act	CYP2C9 inh	CYP2C9 activ	CYP2C19 inhib	CD11b adhes inh	Mac1 fbg enh
Cc1cc(C)c(S(=O)(=O)NCCn2c(C)cc3ccccc32)c(C)c1	0.3	90*	0.1	73*	-17	5
CCCc1nc(SCC(=O)N2CCc3ccccc3C2)c2ccccc2n1	0.4	78*	0.2	57*	/	/
Cc1[nH]n(-c2ccccc2)c(=O)c1C(C[N+](=O)[O-])c1ccccc1Cl (configuration not stated)	0.1	92*	0.1	88*	-4	-3
OC1(c2cccc(F)c2)CCN(Cc2ccncc2)CC1	0.3	2	1	65*	-12	-3
C[C@H](NC(=O)C1(c2ccccc2)CCN(C(=O)[C@H]2CSCN2C(=O)OC(C)(C)C)CC1)C(=O)O	0.9	11	0.9	9	-12	1
CC(C)SC1=NC(C)(C)C=C(/C=C/c2c(Cl)cccc2Cl)N1	0.2	70*	0.3	78*	-33	-1
O=C(/C=C/c1ccccc1)NNC(=O)c1cccnc1	1	13	0.9	5	/	/

Compound activity from PubChem.
